# Test results: publication PMC7862700, “An all-to-all approach to the identification of sequence-specific readers for epigenetic DNA modifications on cytosine”
# Legend:
# Experiment in all cases: DAPPL (digital affinity profiling via proximity ligation, sequencing); 10 mM Tris-HCl pH 7.5, 50 mM NaCl, 1 mM DTT, 4% glycerol, room temperature, 30 min; GST-TFs on glutathione beads, 16-mer random dsDNA library, 0.1% formaldehyde crosslink after washing; high values mean tight binding
# FEV = target: T1, FEV (Homo sapiens, UniProt Q99581 1-238); conditions: protein: recombinant; tags: N-terminal GST; dsDNA, one strand shown
# T1 sequence: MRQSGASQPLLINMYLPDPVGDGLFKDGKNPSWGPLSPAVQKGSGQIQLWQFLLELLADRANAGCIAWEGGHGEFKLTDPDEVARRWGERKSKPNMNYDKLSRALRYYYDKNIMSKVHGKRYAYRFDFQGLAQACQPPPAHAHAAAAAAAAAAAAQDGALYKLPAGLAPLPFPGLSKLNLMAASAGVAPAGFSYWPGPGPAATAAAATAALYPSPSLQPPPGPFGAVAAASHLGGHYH
# In short: (§1)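 After expression in yeast as GST fusions, human transcription factors were bound to glutathione beads, DNA-barcoded and mixed with a tag-only sample. The pools were incubated with 200 nmole of a 16-mer random double-stranded DNA library in Tris/NaCl/DTT/glycerol buffer (30 min, room temperature), washed and crosslinked with 0.1% formaldehyde. Proximity ligation with BsaI/T4 ligase ran for 1 h at 37 °C, before PCR amplification and sequencing on an Illumina NextSeq500. Binding signal is a hexamer's read frequency for a factor divided by its frequency for the tag-only sample.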
# ETV5 = ETV5 (Homo sapiens, UniProt P41161 1-510); conditions: protein: recombinant; tags: N-terminal GST; dsDNA, one strand shown
# In short: as §1
# HSF1 = HSF1 (Homo sapiens, UniProt Q00613 1-529); conditions: protein: recombinant; tags: N-terminal GST; chain copies: 3; dsDNA, one strand shown
# In short: as §1
# SPIC = target: T2, SPIC (Homo sapiens, UniProt Q8N5J4 1-248); conditions: protein: recombinant; tags: N-terminal GST; dsDNA, one strand shown
# T2 sequence: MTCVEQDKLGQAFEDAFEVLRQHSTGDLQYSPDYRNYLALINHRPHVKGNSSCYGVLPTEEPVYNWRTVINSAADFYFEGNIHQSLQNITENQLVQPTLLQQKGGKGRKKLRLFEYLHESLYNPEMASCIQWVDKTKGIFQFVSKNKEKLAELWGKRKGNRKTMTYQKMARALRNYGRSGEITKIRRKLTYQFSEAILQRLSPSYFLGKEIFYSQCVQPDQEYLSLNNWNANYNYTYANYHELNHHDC
# In short: as §1
# ELF4 = ELF4 (Homo sapiens, UniProt Q99607 1-663); conditions: protein: recombinant; tags: N-terminal GST; dsDNA, one strand shown
# In short: as §1
# ELK4 = target: T3, ELK4 (Homo sapiens, UniProt P28324-2 1-405); conditions: protein: recombinant; tags: N-terminal GST; dsDNA, one strand shown
# T3 sequence: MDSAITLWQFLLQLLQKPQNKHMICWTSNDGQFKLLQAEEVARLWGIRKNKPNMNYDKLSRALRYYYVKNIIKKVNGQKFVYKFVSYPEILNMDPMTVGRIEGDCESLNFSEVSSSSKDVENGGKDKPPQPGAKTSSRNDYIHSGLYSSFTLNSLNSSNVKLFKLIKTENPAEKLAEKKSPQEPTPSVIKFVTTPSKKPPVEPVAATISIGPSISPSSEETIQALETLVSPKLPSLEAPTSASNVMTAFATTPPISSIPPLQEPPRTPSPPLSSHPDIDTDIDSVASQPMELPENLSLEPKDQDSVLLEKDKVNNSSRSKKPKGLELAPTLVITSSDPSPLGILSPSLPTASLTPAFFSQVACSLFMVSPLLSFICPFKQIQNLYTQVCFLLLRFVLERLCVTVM
# In short: as §1
# ETV2 = target: T4, ETV2 (Homo sapiens, UniProt O00321 1-342); conditions: protein: recombinant; tags: N-terminal GST; dsDNA, one strand shown
# T4 sequence: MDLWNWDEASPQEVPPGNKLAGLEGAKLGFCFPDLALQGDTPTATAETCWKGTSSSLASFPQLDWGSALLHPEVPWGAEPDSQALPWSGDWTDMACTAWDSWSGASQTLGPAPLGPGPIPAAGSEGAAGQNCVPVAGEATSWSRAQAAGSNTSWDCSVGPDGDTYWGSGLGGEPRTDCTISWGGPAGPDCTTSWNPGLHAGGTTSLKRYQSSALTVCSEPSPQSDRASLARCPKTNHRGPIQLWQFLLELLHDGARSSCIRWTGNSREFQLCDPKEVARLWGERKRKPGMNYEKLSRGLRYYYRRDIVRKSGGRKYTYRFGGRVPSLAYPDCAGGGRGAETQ
# In short: as §1
# ELF3 = target: T5, ELF3 (Homo sapiens, UniProt P78545 1-371); conditions: protein: recombinant; tags: N-terminal GST; dsDNA, one strand shown
# T5 sequence: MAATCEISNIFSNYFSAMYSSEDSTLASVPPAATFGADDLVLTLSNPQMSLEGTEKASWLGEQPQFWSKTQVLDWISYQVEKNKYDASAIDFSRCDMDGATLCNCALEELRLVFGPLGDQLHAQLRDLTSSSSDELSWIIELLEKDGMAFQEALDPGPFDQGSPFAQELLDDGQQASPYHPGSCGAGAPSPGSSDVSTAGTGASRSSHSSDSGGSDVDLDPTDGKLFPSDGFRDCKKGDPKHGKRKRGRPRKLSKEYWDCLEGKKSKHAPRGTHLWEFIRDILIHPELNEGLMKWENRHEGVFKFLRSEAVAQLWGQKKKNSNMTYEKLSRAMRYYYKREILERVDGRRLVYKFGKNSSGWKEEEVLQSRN
# In short: as §1
# CRX = CRX (Homo sapiens, UniProt O43186 1-299); conditions: protein: recombinant; tags: N-terminal GST; dsDNA, one strand shown
# In short: as §1
# ETV1 = ETV1 (Homo sapiens, UniProt P50549 1-477); conditions: protein: recombinant; tags: N-terminal GST; dsDNA, one strand shown
# In short: as §1
# ERF = target: T6, ERF (Homo sapiens, UniProt P50548 1-548); conditions: protein: recombinant; tags: N-terminal GST; dsDNA, one strand shown
# T6 sequence: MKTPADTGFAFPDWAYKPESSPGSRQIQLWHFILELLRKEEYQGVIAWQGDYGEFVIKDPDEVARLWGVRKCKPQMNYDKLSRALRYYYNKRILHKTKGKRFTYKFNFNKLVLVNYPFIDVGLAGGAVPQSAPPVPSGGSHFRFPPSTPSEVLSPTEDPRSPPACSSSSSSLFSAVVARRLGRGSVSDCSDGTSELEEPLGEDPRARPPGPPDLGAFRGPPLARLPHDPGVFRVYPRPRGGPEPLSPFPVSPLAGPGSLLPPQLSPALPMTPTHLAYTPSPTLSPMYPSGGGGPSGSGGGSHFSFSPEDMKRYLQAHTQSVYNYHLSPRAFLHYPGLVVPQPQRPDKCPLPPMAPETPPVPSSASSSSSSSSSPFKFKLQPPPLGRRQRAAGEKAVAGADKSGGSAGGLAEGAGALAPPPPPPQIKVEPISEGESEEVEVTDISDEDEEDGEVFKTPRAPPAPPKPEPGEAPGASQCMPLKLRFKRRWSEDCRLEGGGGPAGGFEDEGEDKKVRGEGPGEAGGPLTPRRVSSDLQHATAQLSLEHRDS
# In short: as §1
# ETV3L = target: T7, ETV3L (Homo sapiens, UniProt Q6ZN32 1-361); conditions: protein: recombinant; tags: N-terminal GST; dsDNA, one strand shown
# T7 sequence: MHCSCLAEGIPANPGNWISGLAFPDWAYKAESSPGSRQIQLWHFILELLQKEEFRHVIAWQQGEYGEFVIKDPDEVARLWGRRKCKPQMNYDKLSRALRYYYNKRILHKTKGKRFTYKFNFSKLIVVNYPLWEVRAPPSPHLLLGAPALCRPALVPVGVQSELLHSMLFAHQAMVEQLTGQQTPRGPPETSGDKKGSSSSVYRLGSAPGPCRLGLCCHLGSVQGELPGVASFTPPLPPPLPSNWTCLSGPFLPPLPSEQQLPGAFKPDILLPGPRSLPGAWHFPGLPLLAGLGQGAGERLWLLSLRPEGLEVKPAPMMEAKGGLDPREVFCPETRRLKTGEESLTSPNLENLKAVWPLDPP
# In short: as §1
# ETS2 = target: T8, ETS2 (Homo sapiens, UniProt P15036 1-469); conditions: protein: recombinant; tags: N-terminal GST; dsDNA, one strand shown
# T8 sequence: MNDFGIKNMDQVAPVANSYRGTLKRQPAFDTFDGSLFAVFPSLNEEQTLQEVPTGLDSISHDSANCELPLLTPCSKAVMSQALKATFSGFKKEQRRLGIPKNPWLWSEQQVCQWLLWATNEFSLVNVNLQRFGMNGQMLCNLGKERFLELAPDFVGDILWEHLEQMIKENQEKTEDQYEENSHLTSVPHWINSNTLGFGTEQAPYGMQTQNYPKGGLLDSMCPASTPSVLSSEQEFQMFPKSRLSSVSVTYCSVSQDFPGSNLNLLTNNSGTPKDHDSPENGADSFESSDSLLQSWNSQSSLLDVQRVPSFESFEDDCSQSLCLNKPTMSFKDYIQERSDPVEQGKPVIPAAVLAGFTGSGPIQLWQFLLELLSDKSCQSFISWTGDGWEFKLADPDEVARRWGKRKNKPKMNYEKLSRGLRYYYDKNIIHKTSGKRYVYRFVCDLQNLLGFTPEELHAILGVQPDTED
# In short: as §1
# SPDEF = target: T9, SPDEF (Homo sapiens, UniProt O95238 1-335); conditions: protein: recombinant; tags: N-terminal GST; dsDNA, one strand shown
# T9 sequence: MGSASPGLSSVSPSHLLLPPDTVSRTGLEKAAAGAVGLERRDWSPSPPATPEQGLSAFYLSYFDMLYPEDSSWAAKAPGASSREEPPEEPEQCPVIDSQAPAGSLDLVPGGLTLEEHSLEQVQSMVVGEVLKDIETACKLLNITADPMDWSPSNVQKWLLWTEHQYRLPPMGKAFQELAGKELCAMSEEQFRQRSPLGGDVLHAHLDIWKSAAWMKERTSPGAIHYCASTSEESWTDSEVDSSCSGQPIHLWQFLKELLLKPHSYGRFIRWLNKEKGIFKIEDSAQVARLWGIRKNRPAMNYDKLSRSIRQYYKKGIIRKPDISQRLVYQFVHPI
# In short: as §1
# ETV7 = target: T10, ETV7 (Homo sapiens, UniProt Q9Y603 1-341); conditions: protein: recombinant; tags: N-terminal GST; dsDNA, one strand shown
# T10 sequence: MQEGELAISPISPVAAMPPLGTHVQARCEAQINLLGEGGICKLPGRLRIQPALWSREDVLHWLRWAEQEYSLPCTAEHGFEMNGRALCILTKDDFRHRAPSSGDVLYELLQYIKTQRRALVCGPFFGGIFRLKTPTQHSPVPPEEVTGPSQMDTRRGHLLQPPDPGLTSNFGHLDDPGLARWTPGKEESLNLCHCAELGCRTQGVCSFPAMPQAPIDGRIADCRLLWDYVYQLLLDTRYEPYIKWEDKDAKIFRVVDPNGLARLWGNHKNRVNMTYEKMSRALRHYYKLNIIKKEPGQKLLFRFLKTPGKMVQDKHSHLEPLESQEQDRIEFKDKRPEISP
# In short: as §1
# ELF5 = target: T11, ELF5 (Homo sapiens, UniProt Q9UKW6-2 1-255); conditions: protein: recombinant; tags: N-terminal GST; dsDNA, one strand shown
# T11 sequence: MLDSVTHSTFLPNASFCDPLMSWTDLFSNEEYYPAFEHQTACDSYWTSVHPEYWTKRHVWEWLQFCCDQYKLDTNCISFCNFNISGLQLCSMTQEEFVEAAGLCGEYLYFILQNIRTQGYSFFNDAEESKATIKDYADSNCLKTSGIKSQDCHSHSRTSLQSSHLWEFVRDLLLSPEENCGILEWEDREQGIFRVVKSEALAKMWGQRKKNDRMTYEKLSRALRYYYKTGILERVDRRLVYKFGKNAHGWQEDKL
# In short: as §1
# ETV3 = target: T12, ETV3 (Homo sapiens, UniProt P41162-2 1-143); conditions: protein: recombinant; tags: N-terminal GST; dsDNA, one strand shown
# T12 sequence: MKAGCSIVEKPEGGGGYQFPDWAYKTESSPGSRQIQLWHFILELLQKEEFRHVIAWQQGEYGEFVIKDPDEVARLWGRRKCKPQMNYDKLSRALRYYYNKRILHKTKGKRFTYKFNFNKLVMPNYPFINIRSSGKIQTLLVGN
# In short: as §1
# ETV6 = ETV6 (Homo sapiens, UniProt P41212 1-452); conditions: protein: recombinant; tags: N-terminal GST; dsDNA, one strand shown
# In short: as §1
# Chain of ELF4 (Q99607 whole entry): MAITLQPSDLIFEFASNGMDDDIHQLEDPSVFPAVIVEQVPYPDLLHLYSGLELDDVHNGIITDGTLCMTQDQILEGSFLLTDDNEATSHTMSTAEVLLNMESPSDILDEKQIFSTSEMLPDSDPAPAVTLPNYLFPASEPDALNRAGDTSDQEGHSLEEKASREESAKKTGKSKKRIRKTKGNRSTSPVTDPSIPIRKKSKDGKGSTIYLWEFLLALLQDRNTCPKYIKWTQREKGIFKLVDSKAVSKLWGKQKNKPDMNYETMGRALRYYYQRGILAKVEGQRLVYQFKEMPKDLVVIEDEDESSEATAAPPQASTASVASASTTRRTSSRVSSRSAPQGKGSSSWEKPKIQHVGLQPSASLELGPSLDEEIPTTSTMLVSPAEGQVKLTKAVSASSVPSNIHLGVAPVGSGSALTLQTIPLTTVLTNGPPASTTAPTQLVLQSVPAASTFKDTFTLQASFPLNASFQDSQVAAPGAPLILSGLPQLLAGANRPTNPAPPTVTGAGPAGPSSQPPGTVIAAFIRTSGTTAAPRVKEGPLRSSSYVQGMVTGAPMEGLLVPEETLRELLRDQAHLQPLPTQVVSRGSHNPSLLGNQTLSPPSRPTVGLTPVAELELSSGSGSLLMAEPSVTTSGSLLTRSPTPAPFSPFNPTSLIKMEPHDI
# Chain of ETV1 (P50549 whole entry): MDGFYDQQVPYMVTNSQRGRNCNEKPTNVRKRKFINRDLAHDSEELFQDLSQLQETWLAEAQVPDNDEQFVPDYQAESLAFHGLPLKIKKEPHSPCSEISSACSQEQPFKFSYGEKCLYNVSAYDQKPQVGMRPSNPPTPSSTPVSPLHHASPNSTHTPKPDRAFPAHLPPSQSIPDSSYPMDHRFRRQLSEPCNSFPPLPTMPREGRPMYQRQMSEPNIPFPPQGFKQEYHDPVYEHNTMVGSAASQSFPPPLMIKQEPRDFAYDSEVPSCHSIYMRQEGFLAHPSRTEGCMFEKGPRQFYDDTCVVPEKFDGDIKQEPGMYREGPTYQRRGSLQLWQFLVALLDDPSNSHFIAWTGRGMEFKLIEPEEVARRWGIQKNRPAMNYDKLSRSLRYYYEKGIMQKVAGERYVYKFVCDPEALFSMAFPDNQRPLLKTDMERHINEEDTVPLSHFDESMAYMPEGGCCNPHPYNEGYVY
# Chain of CRX (O43186 whole entry): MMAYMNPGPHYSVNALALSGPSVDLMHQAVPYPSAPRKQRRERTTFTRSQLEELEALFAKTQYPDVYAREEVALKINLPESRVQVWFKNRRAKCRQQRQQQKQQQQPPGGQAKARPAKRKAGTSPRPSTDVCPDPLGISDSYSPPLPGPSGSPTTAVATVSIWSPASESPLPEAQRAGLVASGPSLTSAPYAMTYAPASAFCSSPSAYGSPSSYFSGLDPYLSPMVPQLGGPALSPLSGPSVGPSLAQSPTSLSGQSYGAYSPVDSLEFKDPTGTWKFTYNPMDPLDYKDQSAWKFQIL
# Chain of HSF1 (Q00613 whole entry): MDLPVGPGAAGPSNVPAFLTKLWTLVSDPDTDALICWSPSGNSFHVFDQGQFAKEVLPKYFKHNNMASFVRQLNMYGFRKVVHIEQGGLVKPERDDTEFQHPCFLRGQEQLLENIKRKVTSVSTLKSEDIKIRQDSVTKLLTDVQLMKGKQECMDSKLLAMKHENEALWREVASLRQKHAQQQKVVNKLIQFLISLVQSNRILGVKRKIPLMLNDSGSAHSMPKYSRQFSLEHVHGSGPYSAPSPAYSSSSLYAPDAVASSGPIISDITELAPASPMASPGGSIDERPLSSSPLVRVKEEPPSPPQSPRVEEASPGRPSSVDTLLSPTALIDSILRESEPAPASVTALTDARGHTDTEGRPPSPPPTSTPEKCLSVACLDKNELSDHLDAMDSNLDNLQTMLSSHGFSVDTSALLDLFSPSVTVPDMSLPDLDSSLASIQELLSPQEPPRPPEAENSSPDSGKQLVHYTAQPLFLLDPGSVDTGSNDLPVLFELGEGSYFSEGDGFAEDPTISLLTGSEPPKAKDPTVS
# Chain of ETV6 (P41212 whole entry): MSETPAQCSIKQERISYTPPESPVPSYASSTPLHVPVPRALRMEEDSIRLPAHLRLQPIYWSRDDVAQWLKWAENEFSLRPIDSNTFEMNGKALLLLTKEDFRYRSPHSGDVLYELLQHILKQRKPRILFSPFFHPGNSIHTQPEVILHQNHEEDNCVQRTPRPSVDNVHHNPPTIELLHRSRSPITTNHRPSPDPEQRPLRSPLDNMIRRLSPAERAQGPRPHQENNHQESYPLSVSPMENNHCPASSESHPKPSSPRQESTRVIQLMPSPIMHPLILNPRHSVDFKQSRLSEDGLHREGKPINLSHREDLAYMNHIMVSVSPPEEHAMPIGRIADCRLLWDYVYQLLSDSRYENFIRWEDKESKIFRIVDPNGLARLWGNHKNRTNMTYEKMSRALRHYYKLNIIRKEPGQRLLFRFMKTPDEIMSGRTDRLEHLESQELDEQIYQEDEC
# Chain of ETV5 (P41161 whole entry): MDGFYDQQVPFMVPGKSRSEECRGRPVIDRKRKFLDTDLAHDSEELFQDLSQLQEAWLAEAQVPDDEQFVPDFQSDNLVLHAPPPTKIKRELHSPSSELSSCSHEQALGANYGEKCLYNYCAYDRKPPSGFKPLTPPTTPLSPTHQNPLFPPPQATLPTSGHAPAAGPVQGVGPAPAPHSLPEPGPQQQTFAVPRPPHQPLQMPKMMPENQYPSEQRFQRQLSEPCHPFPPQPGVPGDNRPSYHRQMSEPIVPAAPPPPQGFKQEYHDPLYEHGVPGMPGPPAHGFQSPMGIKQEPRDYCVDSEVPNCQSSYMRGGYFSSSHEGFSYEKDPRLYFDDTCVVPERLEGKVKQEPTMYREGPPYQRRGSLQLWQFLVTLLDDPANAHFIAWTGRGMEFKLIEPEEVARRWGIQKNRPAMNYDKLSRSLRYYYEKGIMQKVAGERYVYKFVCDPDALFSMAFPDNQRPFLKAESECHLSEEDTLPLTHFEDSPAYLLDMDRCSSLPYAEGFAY
sequence,measurement,setting,value
CCGTTC,binding signal,FEV,"1.48 fold enrichment (6-mer frequency, TF over GST control)"
same,binding signal,ETV5,"1.43 fold enrichment (6-mer frequency, TF over GST control)"
same,binding signal,HSF1,"1.18 fold enrichment (6-mer frequency, TF over GST control)"
same,binding signal,SPIC,"1.32 fold enrichment (6-mer frequency, TF over GST control)"
same,binding signal,ELF4,"1.37 fold enrichment (6-mer frequency, TF over GST control)"
same,binding signal,ELK4,"1.23 fold enrichment (6-mer frequency, TF over GST control)"
same,binding signal,ETV2,"1.4 fold enrichment (6-mer frequency, TF over GST control)"
same,binding signal,ELF3,"1.36 fold enrichment (6-mer frequency, TF over GST control)"
same,binding signal,CRX,"1.11 fold enrichment (6-mer frequency, TF over GST control)"
same,binding signal,ETV1,"1.27 fold enrichment (6-mer frequency, TF over GST control)"
same,binding signal,ERF,"1.61 fold enrichment (6-mer frequency, TF over GST control)"
same,binding signal,ETV3L,"1.44 fold enrichment (6-mer frequency, TF over GST control)"
same,binding signal,ETS2,"1.36 fold enrichment (6-mer frequency, TF over GST control)"
same,binding signal,SPDEF,"1.41 fold enrichment (6-mer frequency, TF over GST control)"
same,binding signal,ETV7,"1.32 fold enrichment (6-mer frequency, TF over GST control)"
same,binding signal,ELF5,"1.56 fold enrichment (6-mer frequency, TF over GST control)"
same,binding signal,ETV3,"1.38 fold enrichment (6-mer frequency, TF over GST control)"
same,binding signal,ETV6,"1.37 fold enrichment (6-mer frequency, TF over GST control)"
